The results in this text go back to PubChem BioAssay (NCATS).

Records with an inconclusive call do not appear. A structure can be active in one record and inactive in another. The source made the active and inactive calls. Unless noted, the call rests on the fitted dose curve; in most records, active means well fitted curve in the direction sought with a large enough effect; inconclusive means small, poorly fitted or top-dose-only effect, or another doubt; inactive means no such curve, though single readings can be large; an effect the other way counts as inactive or inconclusive.

Experiment [1] is described as follows: Cytometric Cell-Based qHTS for Inhibitors of the mTORC1 Signaling Pathway in MEF (Tsc2-/-, p53-/-) Cells (AID 2660).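 Further: percent of cells above a phospho-rpS6 to PI ratio cutoff in each well; series mostly up to about 38 µM.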 The procedure, abridged: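 Tsc2-/-, p53-/- MEFs (empty vector) exposed to compound 24 h at 37 C, fixed, stained with Alexa-488 anti-phospho-rpS6 Ser235/236 and propidium iodide. Acumen laser scanning; phospho-S6/PI ratio thresholded against 7.5 nM rapamycin, reported as % positive cells.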
On the technique in general: qHTS replaces the single test concentration by a dilution series.

The nature of experiment [2]: High Content Imaging Cell-Based qHTS for Inhibitors of the mTORC1 Signaling Pathway in MEF (Tsc2-/-, p53-/-) Cells (AID 2666).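 Further: percent of cells scored positive for phospho-rpS6 Ser235/236 immunostaining by imaging.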 The procedure, abridged:
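Inhibition of rpS6 phosphorylation is measured by immunofluorescence imaging in empty-vector Tsc2-/-, p53-/- mouse embryonic fibroblasts after 24 hrs compound exposure at 37 degree Celsius. Results are reported as % positive cells per well.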

Experiment [3] is described as follows: High Content Imaging Cell-Based qHTS for Inhibitors of the mTORC1 Signaling Pathway in MEF Cells (AID 2667).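 Further: Tsc2-/- p53-/- MEFs stably re-expressing wild-type Tsc2 exposed 24 h; series mostly up to about 38 µM.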 An outline of the steps:
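Fixed-cell imaging of phospho-S6 (Ser235/236, Alexa-488) after 24 hrs of compound treatment at 37 degree Celsius. Signal was normalized to Hoechst, and thresholds from the highest and lowest wells split cells into % active versus % non-active.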

Experiment [4] is described as follows: Cytometry Cell-Based qHTS for Inhibitors of the mTORC1 Signaling Pathway in MEF cells (AID 2668).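 Further: Tsc2-/- p53-/- mouse embryonic fibroblasts stably re-expressing wild-type Tsc2; percent cells positive for phospho-rpS6 Ser235/236 relative to propidium iodide stain; series mostly up to about 38 µM.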 The procedure, abridged:
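Read-out: phospho-rpS6 Ser235/236 immunofluorescence normalized to propidium iodide intensity, scored as % active cells against a rapamycin (7.5 nM) threshold. Cells: Tsc2-/-, p53-/- MEFs stably expressing WT Tsc2, compound-treated 24 hrs at 37 degree Celsius.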

Experiment [5] in a line: Validation screen for small molecules that induce DNA re-replication in MCF 10A normal breast cells (AID 463097). Further: nearly all actives have a fitted effect of over 60% in size. The procedure, abridged:
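250 MCF 10A cells/well; compound pin-transferred; 48 hr, 37 C, 5% CO2; Hoechst 40 min; imaged 405/500-530 nm. Hits = more high-intensity nuclei.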

Experiment [6] concerns the target Ubiquitin carboxyl-terminal hydrolase 2 (Homo sapiens) (UniProt O75604). Nature of the experiment: qHTS Validation Assay for Inhibitors of Ubiquitin-specific Protease USP2a Using CHOP2 as the Reporter (AID 463106). An outline of the steps: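 Inhibition is expressed relative to NEM as the full-inhibition control, with concentration-response curves classed by fit quality, magnitude and activity. Enzyme (USP2 core, 10nM) meets 25nM Ub-CHOP2 after compound preincubation; readings are taken at 60min.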

Experiment [7] addresses DNA polymerase III PolC-type (Bacillus subtilis (strain 168)) (UniProt P13267). Kind of experiment: qHTS Validation Assay for the Inhibitors of DNA Replication in Gram-Positive Bacteria (AID 485295).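 Further: reconstituted holoenzyme with PolC plus beta clamp SSB and primase; PicoGreen fluorescence of double-stranded DNA made on primed circular M13 template; series mostly up to about 57 µM.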 The procedure, abridged:
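PicoGreen fluorescence (ex 480–485/em 535–540 nm) reports dsDNA synthesized on ssM13Gori template with dNTPs/NTPs. Enzyme: holoenzyme rebuilt from purified PolC, beta subunit, SSB and primase. Compound preincubated before substrate addition; RT throughout.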

For experiment [8], the target named is Tumor susceptibility gene 101 protein (Homo sapiens) (UniProt Q99816). Nature of the experiment: qHTS Validation Assay for Iinhibitors of HIV-1 Budding by Blocking the Interaction of PTAP/TSG101 (AID 485342; calls by dose curve). An outline of the steps:
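FP read-out: FITC-PTAP peptide, 50 nM final, binding Tsg101 binding domain, 10 uM final; 20 min r.t.; 10 mM HEPES pH 7.5, 0.15 M NaCl, 0.01% Tween 20, 3 mM EDTA, 0.1 mM TCEP.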

Experiment [9] is described as follows: qHTS Validation Assay to Find Inhibitors of Chronic Active B-Cell Receptor Signaling (AID 485345; active means well fitted curve in the direction sought with a large enough effect in the main read-out, with a control signal flat, not every such curve was filed as active). The procedure, abridged: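 TMD8 ABC-DLBCL cells with dox-inducible green luciferase–IκBα fusion and red native luciferase; compounds 46 uM–3 nM, 4 h at 37C with doxycycline in 0.5% FBS IMDM. Green/red ratio normalized to basal and 10 uM MG-132.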
Experiment [10] concerns the target Beta-2 adrenergic receptor (Homo sapiens) (UniProt P07550). Kind of experiment: qHTS validation assay of beta-arrestin-biased ligands of beta2-adrenergic receptor (AID 485366). An outline of the steps:
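qHTS, Tango cells, 1500 cells/well, DMEM + 1% FBS. Cpd 18 hr at 37 degrees C. Luciferin/ATP/CoA detection mix, 15 min RT, luminescence read. %Activity from corrected signal; CRC fit, curve class.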

Experiment [11] can be described thus: Quantitative high throughput screen for delayed death inhibitors of the malarial parasite plastid, 96 hour incubation (AID 488745). Further: nearly all actives have a fitted effect of over 70% in size. Further: potency means the concentration at half of the fitted maximal effect. An outline of the steps: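 Readout is firefly luciferase luminescence from an integrated reporter in P. falciparum; lower signal marks inhibited growth. Cultures at 2% hematocrit and 0.1% parasitemia were treated with compound across two generations (96 h, 37 C, 5% CO2).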

Experiment [12] in a line: Quantitative high throughput screen for delayed death inhibitors of the malarial parasite plastid, 48 hour incubation (AID 488752). Further: nearly all actives have a fitted effect of over 65% in size. Further: potency means the concentration at half of the fitted maximal effect. An outline of the steps: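 First, compound was pinned into RPMI 1640 medium containing 0.5% Albumax. Next, reporter-parasite-infected erythrocytes were added to 2% hematocrit and 0.1% parasitemia. After 48 h at 37 C under 5% CO2, luciferase detection reagent was added and luminescence read.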

Experiment [13] concerns the target Thioredoxin reductase 1, cytoplasmic (Rattus norvegicus) (UniProt O89049). Kind of experiment: qHTS Assay for Substrates of Mammalian Selenoprotein Thioredoxin Reductase 1 (TrxR1) (AID 488772).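 Further: series mostly up to about 57 µM; a drop in NADPH fluorescence below the no-compound background marks a TrxR1 substrate.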 An outline of the steps:
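In this dual-purpose format, potential substrates are identified from the first fluorescence read after selenite addition, not from the 8-minute delta. Rat enzyme is preincubated with NADPH and then with compound at ~22 deg C.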

Experiment [14] has the same target. Nature of the experiment: qHTS Assay for Inhibitors of Mammalian Selenoprotein Thioredoxin Reductase 1 (TrxR1) (AID 488773).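 Further: drop in NADPH fluorescence over an 8 min run after selenite addition; series mostly up to about 57 µM; nearly all actives have a fitted effect of over 40% in size.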 The following applies: Potency: inhibition. An outline of the steps: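 Inhibition is scored from the loss of NADPH fluorescence between first and last reads of an 8-min kinetic run. Selenite (400 uM) was the substrate, added after 15 min compound preincubation at room temperature.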

Experiment [15] concerns the target Chromobox protein homolog 1 (Homo sapiens) (UniProt P83916). Nature of the experiment: qHTS Validation Assay for Inhibitors of HP1-beta Chromodomain Interactions with Methylated Histone Tails (AID 488953). Further: nearly all actives have a fitted effect of over 50% in size. Further: potency means the concentration at half of the fitted maximal effect. An outline of the steps: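 Disruption of preformed HP1-beta:H3K9me3 peptide complexes (both 50 nM, PBS pH 7.4 with 0.01% Tween-20) is measured by AlphaScreen after 30 min compound exposure at room temperature, using streptavidin donor and nickel chelate acceptor beads at 10 ug/mL final.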

Experiment [16] has as its target Flap endonuclease 1 (Homo sapiens) (UniProt P39748). Kind of experiment: qHTS Validation Assay for the Inhibitors of Human Flap endonuclease 1 (FEN1) (AID 488816). The procedure, abridged: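 Steps: add FEN1 (10 nM reagent) or buffer only; pin compounds; hold 15 min at room temperature; start with substrate, 50 nM final; read at 0 and 15 min; correct, normalize and fit a four-parameter Hill curve.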

In experiment [17] the target is M-phase phosphoprotein 8 (Homo sapiens) (UniProt Q99549). Nature of the experiment: qHTS Validation Assay for Inhibitors for MPP8 Chromodomain Interactions with Methylated Histone Tails (AID 488949). Further: nearly all actives have a fitted effect of over 55% in size. Further: potency means the concentration at half of the fitted maximal effect. An outline of the steps: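 AlphaScreen read-out: streptavidin donor and nickel chelate acceptor beads (final 10 ug/mL), 30 min in the dark at RT. Complex of 50 nM MPP8 and 50 nM b-H3(1-18)K9me3 peptide had been exposed to compounds for 30 min beforehand.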

For experiment [18], the target named is ATP-dependent 6-phosphofructokinase (Trypanosoma brucei brucei) (UniProt O15648). Nature of the experiment: qHTS Validation Assay to Find Inhibitors of T. brucei phosphofructokinase (AID 485368). The procedure, abridged:
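Luminescent ADP detection measures PFK turnover of fructose-6-phosphate (0.5 mM) with ATP (0.1 mM) at pH 8.0. Reaction runs 45 min at room temperature with 1.25 nM enzyme; inhibitors tested as titrations up to 57 uM.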

Chain of M-phase phosphoprotein 8 (Homo sapiens) (Q99549 whole entry, looked up): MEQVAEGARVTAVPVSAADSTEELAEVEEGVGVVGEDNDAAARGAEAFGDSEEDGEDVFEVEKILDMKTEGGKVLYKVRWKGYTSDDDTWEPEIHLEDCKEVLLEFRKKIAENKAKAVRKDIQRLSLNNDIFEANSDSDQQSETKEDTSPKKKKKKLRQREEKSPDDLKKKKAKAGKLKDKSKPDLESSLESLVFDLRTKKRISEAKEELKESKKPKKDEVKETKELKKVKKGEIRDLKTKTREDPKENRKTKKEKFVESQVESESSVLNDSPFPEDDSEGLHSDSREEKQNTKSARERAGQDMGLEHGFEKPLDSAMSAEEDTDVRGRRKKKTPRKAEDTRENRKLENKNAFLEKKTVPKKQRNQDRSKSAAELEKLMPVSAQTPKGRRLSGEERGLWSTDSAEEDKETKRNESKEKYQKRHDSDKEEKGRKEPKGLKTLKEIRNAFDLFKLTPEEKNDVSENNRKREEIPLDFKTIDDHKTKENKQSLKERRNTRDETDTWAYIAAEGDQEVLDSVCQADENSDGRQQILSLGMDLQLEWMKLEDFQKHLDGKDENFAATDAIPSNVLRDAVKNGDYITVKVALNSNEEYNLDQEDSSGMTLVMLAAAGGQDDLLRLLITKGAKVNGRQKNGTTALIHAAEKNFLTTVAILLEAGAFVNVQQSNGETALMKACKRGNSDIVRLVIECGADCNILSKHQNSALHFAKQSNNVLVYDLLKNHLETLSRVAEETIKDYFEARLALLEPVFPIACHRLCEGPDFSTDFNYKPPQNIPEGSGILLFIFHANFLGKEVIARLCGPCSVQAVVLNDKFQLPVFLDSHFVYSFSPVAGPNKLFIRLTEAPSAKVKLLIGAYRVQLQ
Chain of DNA polymerase III PolC-type (Bacillus subtilis (strain 168)) (P13267 whole entry, looked up): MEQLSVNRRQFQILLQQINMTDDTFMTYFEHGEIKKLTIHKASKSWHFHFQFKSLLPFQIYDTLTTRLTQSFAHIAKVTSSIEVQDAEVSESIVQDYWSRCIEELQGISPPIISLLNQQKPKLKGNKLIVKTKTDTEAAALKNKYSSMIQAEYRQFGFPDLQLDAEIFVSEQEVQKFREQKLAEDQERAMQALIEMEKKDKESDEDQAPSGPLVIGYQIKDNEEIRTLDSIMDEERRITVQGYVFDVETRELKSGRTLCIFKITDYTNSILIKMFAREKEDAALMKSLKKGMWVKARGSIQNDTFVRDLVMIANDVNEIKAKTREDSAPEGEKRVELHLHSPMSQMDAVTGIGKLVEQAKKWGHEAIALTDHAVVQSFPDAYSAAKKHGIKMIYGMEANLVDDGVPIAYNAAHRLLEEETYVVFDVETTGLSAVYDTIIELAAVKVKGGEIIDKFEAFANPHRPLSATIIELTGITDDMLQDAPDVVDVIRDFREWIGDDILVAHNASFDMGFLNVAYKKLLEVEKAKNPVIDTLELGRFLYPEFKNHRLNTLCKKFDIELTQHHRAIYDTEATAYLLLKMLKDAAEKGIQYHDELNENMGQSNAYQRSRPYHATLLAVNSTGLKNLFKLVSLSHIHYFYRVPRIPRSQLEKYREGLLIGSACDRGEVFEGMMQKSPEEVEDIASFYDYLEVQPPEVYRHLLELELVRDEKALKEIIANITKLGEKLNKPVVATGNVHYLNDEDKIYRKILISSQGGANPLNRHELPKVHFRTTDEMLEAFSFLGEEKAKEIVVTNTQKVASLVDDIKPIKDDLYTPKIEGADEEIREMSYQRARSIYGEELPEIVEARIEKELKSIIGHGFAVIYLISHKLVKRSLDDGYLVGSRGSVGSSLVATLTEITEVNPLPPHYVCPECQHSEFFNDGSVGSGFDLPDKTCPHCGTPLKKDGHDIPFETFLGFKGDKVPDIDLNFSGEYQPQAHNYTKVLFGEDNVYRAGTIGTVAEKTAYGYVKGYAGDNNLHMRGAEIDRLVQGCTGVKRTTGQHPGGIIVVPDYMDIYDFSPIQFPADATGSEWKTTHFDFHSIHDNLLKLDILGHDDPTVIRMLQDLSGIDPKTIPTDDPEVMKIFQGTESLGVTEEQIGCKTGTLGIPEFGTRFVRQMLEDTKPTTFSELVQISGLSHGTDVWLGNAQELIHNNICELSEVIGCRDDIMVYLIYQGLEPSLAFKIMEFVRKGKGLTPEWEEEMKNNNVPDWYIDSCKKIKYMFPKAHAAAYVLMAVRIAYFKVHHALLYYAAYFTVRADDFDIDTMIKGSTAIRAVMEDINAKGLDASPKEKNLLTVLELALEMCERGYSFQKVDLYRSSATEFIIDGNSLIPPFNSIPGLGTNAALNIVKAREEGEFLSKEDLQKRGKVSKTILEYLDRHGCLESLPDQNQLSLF
Chain of Tumor susceptibility gene 101 protein (Homo sapiens) (Q99816 whole entry, looked up, the tested form may be a part): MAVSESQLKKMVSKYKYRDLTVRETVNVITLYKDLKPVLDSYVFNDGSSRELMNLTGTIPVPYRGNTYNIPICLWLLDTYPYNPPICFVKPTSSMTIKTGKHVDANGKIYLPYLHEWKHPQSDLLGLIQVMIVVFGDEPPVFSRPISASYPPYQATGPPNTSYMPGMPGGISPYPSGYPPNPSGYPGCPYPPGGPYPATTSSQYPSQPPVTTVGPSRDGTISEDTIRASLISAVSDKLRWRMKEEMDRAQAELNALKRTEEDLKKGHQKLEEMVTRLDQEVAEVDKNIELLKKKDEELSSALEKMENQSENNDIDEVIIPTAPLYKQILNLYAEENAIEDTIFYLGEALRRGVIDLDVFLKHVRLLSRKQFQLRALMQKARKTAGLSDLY
Chain of Chromobox protein homolog 1 (Homo sapiens) (P83916 whole entry, looked up): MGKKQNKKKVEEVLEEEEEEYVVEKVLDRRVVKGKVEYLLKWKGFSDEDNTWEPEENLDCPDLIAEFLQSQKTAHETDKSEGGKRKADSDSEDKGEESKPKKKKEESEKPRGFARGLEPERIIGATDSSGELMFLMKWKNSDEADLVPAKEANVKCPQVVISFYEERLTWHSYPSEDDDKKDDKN
Chain of Thioredoxin reductase 1, cytoplasmic (Rattus norvegicus) (O89049 whole entry, looked up): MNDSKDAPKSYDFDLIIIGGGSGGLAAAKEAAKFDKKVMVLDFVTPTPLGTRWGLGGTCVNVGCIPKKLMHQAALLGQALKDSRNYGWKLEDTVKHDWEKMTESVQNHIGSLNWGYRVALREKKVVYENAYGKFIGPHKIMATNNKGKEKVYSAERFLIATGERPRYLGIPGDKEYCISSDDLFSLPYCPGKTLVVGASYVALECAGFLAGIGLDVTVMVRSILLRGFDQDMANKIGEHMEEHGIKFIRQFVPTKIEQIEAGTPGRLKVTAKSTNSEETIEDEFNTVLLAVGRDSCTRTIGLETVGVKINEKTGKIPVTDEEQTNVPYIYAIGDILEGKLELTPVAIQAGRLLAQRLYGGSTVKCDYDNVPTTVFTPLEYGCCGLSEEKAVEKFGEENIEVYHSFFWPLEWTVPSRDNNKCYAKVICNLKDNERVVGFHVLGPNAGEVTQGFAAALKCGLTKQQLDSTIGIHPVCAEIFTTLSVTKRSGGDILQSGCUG
Chain of Beta-2 adrenergic receptor (Homo sapiens) (P07550 whole entry, looked up): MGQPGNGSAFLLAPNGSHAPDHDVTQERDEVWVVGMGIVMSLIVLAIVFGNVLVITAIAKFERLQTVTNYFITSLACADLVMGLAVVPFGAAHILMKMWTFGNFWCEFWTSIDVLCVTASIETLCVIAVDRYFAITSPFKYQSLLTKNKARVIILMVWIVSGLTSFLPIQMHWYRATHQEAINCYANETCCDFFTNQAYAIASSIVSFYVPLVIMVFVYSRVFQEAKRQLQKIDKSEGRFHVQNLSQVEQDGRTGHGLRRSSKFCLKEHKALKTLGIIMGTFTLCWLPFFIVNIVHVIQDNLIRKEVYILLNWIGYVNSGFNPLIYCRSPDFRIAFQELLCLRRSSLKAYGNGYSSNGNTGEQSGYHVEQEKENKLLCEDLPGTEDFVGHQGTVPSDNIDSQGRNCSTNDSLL
Chain of Flap endonuclease 1 (Homo sapiens) (P39748 whole entry, looked up): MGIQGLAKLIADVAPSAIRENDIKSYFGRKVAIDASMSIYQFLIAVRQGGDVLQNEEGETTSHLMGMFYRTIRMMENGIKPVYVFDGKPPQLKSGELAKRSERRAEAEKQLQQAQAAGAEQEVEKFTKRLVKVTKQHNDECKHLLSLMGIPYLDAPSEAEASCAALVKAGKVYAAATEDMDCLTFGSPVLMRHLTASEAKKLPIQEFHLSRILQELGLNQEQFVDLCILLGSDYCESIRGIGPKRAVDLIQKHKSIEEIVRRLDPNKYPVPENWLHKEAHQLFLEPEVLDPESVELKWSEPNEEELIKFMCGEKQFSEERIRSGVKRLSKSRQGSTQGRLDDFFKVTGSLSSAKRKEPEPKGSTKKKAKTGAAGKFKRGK
Chain of Ubiquitin carboxyl-terminal hydrolase 2 (Homo sapiens) (O75604 whole entry, looked up): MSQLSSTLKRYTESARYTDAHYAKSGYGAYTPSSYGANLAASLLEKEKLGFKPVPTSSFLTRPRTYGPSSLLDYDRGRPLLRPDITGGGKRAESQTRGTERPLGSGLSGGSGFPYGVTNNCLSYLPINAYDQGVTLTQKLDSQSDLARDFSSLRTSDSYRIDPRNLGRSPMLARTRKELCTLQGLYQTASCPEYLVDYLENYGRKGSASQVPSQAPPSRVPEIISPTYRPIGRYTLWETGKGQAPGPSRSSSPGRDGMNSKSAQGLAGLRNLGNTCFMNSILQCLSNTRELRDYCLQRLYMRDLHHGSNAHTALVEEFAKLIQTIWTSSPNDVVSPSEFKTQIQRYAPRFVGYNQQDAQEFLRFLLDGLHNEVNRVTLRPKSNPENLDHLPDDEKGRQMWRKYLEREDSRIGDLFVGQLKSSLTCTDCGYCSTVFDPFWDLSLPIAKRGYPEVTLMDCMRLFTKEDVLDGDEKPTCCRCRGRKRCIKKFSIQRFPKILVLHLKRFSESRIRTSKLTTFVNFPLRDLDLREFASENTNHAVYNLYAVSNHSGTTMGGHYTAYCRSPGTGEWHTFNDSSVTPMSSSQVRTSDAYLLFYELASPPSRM

`CN1[C@@H](CC(=O)c2ccccc2)CCC[C@H]1C[C@H](O)c1ccccc1`: the compound was called inactive in [1], in experiment [8], in experiment [9] and in [10]. Further, the Potency entry in experiment [2], in [3], in [4], in [5], in [6] and in experiment [7] was “inactive” in each case. Besides, the Potency result in [11], in experiment [12], in experiment [13], in experiment [14] and in experiment [15] was “inactive” each time.

As for `O=C(O)CCCC[C@@H]1CCSS1`, the outcome in experiment [1], in [8], in [9] and in experiment [10] was inactive. For the same compound, the Potency result in experiment [2], in experiment [3], in experiment [4], in [5], in experiment [6] and in [7] was “inactive” throughout. Besides, the Potency result in experiment [11], in [12], in experiment [13], in experiment [16], in experiment [17] and in [15] was “inactive” throughout.

For the compound `O=C(O)c1cc(=O)c2c(Cl)cc(Cl)cc2[nH]1`, the outcome in experiment [1], in experiment [9] and in [10] was inactive. Besides, the Potency result in experiment [2], in experiment [3], in experiment [4], in experiment [5], in [6] and in [7] was “inactive” each time. Moreover, the Potency result in [18], in [11], in experiment [12], in experiment [13], in experiment [16] and in experiment [17] was “inactive” throughout. Moreover, the Potency entry in experiment [15] was “inactive”.

In the case of `CN(C)c1nc(N)c(C(=O)N=C(N)N)nc1Cl`, the compound was called inactive in experiment [1], in experiment [8] and in [10]. For the same compound, the Potency entry in experiment [2], in experiment [3], in experiment [4], in [5], in experiment [6] and in experiment [7] was “inactive” in each case. In addition, the Potency entry in experiment [12], in [13], in experiment [14], in experiment [16], in experiment [17] and in experiment [15] was “inactive” throughout.

For `C=CC(N)CCC(=O)O` (stereo not drawn), the compound was called inactive in experiment [1], in [9] and in [10]. Besides, the Potency entry in experiment [2], in experiment [3], in experiment [4], in [5], in experiment [6] and in experiment [7] was “inactive” each time. The Potency result in [11], in [12], in experiment [13], in experiment [14], in experiment [16] and in [17] was “inactive” each time.

On to `O=C(O)c1cc([N+](=O)[O-])ccc1NCCCc1ccccc1`, for which the result in [1], in experiment [8] and in experiment [10] was inactive. Moreover, the Potency entry in experiment [2], in [3], in [4], in [5], in [6] and in experiment [7] was “inactive” each time. The Potency result in experiment [11], in [12], in experiment [13], in [16], in experiment [17] and in experiment [15] was “inactive” each time.

For the compound `COC(=O)c1c(C)[nH]c(C)c1C(=O)c1ccccc1Cc1ccccc1`, the result in experiment [1], in experiment [8] and in experiment [10] was inactive. For the same compound, the Potency entry in experiment [2], in experiment [3], in experiment [4], in experiment [5], in [6] and in experiment [7] was “inactive” throughout. Besides, the Potency result in experiment [13], in experiment [14] and in experiment [16] was “inactive” throughout. The Potency in experiment [11] was 11.7 µM (active); in experiment [12], 9.28 µM (active); in experiment [17], 39.8 µM (active) and inactive; in [15] it was 44.7 µM (active).
